{"source": "PubChem BioAssay AID493210", "about": "(National Center for Advancing Translational Sciences (NCATS), 2011)", "target": "Aldehyde dehydrogenase 1A1 (Homo sapiens) (UniProt P00352)", "sequence (P00352 whole entry, looked up)": "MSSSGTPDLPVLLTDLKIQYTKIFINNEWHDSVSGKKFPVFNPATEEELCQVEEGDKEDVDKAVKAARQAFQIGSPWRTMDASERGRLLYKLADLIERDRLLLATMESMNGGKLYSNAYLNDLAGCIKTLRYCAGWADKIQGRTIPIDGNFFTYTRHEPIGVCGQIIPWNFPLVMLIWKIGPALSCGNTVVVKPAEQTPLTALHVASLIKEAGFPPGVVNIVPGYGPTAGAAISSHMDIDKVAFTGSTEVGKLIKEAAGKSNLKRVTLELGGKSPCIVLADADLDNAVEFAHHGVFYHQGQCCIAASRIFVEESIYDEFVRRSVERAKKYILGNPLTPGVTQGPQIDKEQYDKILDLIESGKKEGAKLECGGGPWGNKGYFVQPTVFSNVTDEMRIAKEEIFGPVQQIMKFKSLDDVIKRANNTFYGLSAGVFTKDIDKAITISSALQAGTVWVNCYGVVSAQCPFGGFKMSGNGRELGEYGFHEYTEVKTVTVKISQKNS", "test": "Inhibitors of Aldehyde Dehydrogenase 1 (ALDH1A1): Followup Confirmation and Counterscreen", "conditions": "purified ALDH1A1, NADH fluorescence, propionaldehyde/NAD+", "text": "Aldehyde dehydrogenase 1 (ALDH1A1) catalyzes the NAD+ dependent oxidation of a variety of endogenous and exogenous aldehydes to the corresponding carboxylic acids. The enzyme is the critical step in the metabolic activation of retinoic acid, which plays essential roles as nuclear receptor ligand. […] See [1] through for more information on ALDH1A1. Inhibition of ALDH1A1 activity was screened by utilizing propionaldehyde as an electron donor and NAD+ as an electron acceptor/cofactor. An increase in the fluorescence intensity due to conversion of NAD+ to NADH was used to measure the enzyme activity. See [5] for screening methodology used. References: [1] Manzer R, Qamar L, Estey T, Pappa A, Petersen DR, Vasiliou V. Molecular cloning and baculovirus expression of the rabbit corneal aldehyde dehydrogenase (ALDH1A1) cDNA. DNA Cell Biol. 2003 May;22(5):329-38. […] Quantitative high-throughput screening: a titration-based approach that efficiently identifies biological activities in large chemical libraries. […]\nBuffer: 100 mM Hepes pH 7.5, 0.01% Tween 20. […] The plates were immediately transferred to and read twice on ViewLux High-throughput CCD imager (Perkin-Elmer) 20 minutes apart using 360 nm excitation and 450 nm emission fluorescence protocol. The fluorescence intensity difference between the second and the first time points was used to compute reaction progress.", "note": "Some of the results follow. The source made the active and inactive calls. The call rests on the fitted dose curve.", "data": [{"compound": "C[C@]12CC[C@@H]3C(=CCc4cc(O)ccc43)[C@@H]1CCC2=O", "values": [{"measurement": "Potency", "result": "501 nM (active)"}]}]}
